Screening data deposited in PubChem by National Center for Advancing Translational Sciences (NCATS).
Most compounds without a hit are left out; they make up all but 3.6% or so of the library.
TGFb inhibitor: inhibitors of TGF-b signaling. HepG2 CAGA-GFP TGF-b/SMAD3 reporter, GFP fluorescence, 18 h; TGF-beta stimulated, 500 pg/mL final. Potency, µM (top dose mostly 46.1 µM), without a hit: at the highest dose activity, negative = inhibition, usual class: inhibitors. hit rate 1.2% among 410,000. AID 588855; note: % is set by controls: 0 for no effect and ±100 for the full control effect; nearly all actives have a fitted effect of over 65% in size
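Read-out: total well GFP (ex488/em500-530) summed from mean per-cell fluorescence. Cells: HEPG2 CAGA-GFP, 1% FBS DMEM, 18 h at 37 degrees C with 500 pg/mL final TGF-beta. Unstimulated wells served as the full-inhibition control; stimulated DMSO wells = 0%.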
Nrf2 inh: inhibitors of Nrf2 signaling | A549 ARE-Fluc reporter, luciferase luminescence, 18-24 h | Potency, µM (highest dose often 46 µM), for the others: top-dose activity change, negative = inhibition, usual class: inhibitors | hit rate 2.1% among 360,000 | AID 504444; note: % is set by controls: 0 for no effect and ±100 for the full control effect; nearly all actives have a fitted effect of over 60% in size
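Concentration-response testing used A549 ARE_Fluc cells at 5000 cells/well. Following an 18-24 h compound incubation, viability was read by fluorescence (Ex 405/Em 525) and luciferase output by luminescence.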
Nrf2 activator: activators of Nrf2 (ARE) signaling; AREc32 ARE-luciferase reporter (MCF7-derived line), luminescence, 24 h; Potency, µM (doses to about 46.1 µM), for the others: at the top dose activation, actives largely listed as activators; hit rate 0.31% among 410,000; note: % of control where 0% means no effect; nearly all actives have a fitted effect of over 65% in size
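AREc32_Fluc, 1000 cells/well, OPTI-MEM + 5% FBS, o/n 37 deg C 5% CO2; 23 nL cpd by pin tool, 24 hr; Steady-Glo 30 min RT, luminescence.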
A549 viability: counter-screen for Nrf2 inhibitors: cytotoxicity in A549 cells. A549 ARE-Fluc cells, CellTiter-Fluor viability, 18-24 h. Potency, µM (top dose mostly 46 µM), for the others: top-dose activity change, negative = cytotoxicity, usual class: inhibitors. hit rate 0.16% among 390,000. AID 504648; note: % is set by controls: 0 for no effect and ±100 for the full control effect
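Cytotoxicity counterscreen: CellTiter-Fluor fluorescence was measured in A549 ARE_Fluc cells after 18-24 h of compound exposure in a concentration series. The subsequent BugLite luminescent read reports ARE-luciferase activity.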
HepG2 tox: counter-screen for TGF-b inhibitors: cytotoxicity in HepG2 cells; AID 588856; HepG2 CAGA-GFP viability, ATP luminescence, 18 h; Potency, µM (highest dose often 46.1 µM), without a hit: top-dose activity change, negative = cytotoxicity, actives largely listed as cytotoxic; hit rate 0.76% among 410,000
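HepG2 CAGA-GFP cells (1000/well, DMEM with 1% FBS) received compound, then TGF-beta at 500 pg/mL final, and were incubated 18 hours at 37 degrees C. Viability was read by CellTiter-Glo luminescence. Media-only wells were set as complete cell-killing and DMSO as no toxicity.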
An asterisk follows results filed as active; ! = repeats disagree; [ ] = remark or other dose. Calls come from the whole dose curve; as a rule, active = well fitted curve in the direction sought with a large enough effect; inconclusive = small, poorly fitted or top-dose-only effect, or another doubt; inactive = no such curve, though single readings can be large; an effect the other way counts as inactive or inconclusive. Potency is the fitted concentration of half-maximal effect.

What do the screens show for `Oc1ccc(-c2cn3ccccc3n2)cc1O`?
TGFb inhibitor: 3%; Nrf2 inh: -7%; Nrf2 activator: 18%; A549 viability: 1%; HepG2 tox: -26%

Results for CC1(C)CC(N2CCOCC2)=CC(=[N+]2CCOCC2)C1 ?
TGFb inhibitor: 0%; Nrf2 inh: -6%; Nrf2 activator: -1%; A549 viability: -7%; HepG2 tox: -5%

What do the screens show for `c1ccc(CNc2nc(-c3cccnc3)nc3ccccc23)cc1`?
TGFb inhibitor: -8%; Nrf2 inh: -19%; Nrf2 activator: 0%; A549 viability: -8%; HepG2 tox: -40%

Results for CC(=O)c1ccc(-c2cc(C3C4C=CCC(C)C4C(=O)N3Cc3ccccc3)ccc2F)cc1 (configuration not stated) ?
TGFb inhibitor: 0%; Nrf2 inh: inconclusive; A549 viability: -13%; HepG2 tox: -6%

Results for CC1=C(C(=O)N2CCCC(N3CCN(c4cccc(Cl)c4)CC3)C2)OCCO1 (configuration not stated) ?
TGFb inhibitor: 3%; Nrf2 inh: -5%; Nrf2 activator: 0%; A549 viability: -17%; HepG2 tox: 2%

What do the screens show for `Cc1cc2occ(CC(=O)N(C)CC(=O)Nc3cccc(F)c3)c2cc1C`?
TGFb inhibitor: -15%; Nrf2 inh: 26µM*; Nrf2 activator: 3%; A549 viability: inconclusive; HepG2 tox: -17%

What do the screens show for `O=C(C1=C[C@H](C2CCCCC2)C[C@H](OCc2ccc(CO)cc2)O1)N1CCN(Cc2ccc3c(c2)OCO3)CC1`?
TGFb inhibitor: inconclusive; Nrf2 inh: 23µM*; Nrf2 activator: 0%; A549 viability: inconclusive; HepG2 tox: -11%

Results for COCCNC(=O)c1sc(=O)n(Cc2ccc(SC)cc2)c1C ?
TGFb inhibitor: -5%; Nrf2 activator: 0%; HepG2 tox: 5%

What do the screens show for `CCC(=O)N1c2ccc(S(=O)(=O)CCC(=O)N3CCN(c4cc(C)ccc4C)CC3)cc2CC1C` (configuration not stated)?
TGFb inhibitor: 7%; Nrf2 inh: inconclusive; Nrf2 activator: 0%; A549 viability: 0%; HepG2 tox: 4%

What do the screens show for `OC(CNCc1ccco1)COc1ccccc1` (configuration not stated)?
TGFb inhibitor: 10%; Nrf2 inh: 1%; Nrf2 activator: 0%; A549 viability: 6%; HepG2 tox: -56%

What do the screens show for `COc1ccc(OC)c(-c2cc(C(=O)Nc3c(C)nn(Cc4ccccc4)c3C)no2)c1`?
TGFb inhibitor: -24%; Nrf2 inh: 15µM*; Nrf2 activator: 3%; A549 viability: -15%; HepG2 tox: -18%

What do the screens show for `COc1cccc(/C=N/NC(N)=S)c1OCc1cccc(Cl)c1`?
TGFb inhibitor: inconclusive; Nrf2 inh: 16µM*; Nrf2 activator: 3%; A549 viability: -20%; HepG2 tox: 3%

Results for Cc1cccc(OCC(=O)OCc2cc(=O)n3nc(-c4cccs4)sc3n2)c1 ?
TGFb inhibitor: -16%; Nrf2 inh: 21%; Nrf2 activator: 5%; A549 viability: -3%; HepG2 tox: -25%

Results for COc1cc(Br)cc(/C=N/NC(=O)Cc2ccccc2)c1O ?
TGFb inhibitor: 10µM*; Nrf2 inh: -19%; Nrf2 activator: 1%; A549 viability: 1%; HepG2 tox: -66%

How did CC(=O)Nc1ccc(S(=O)(=O)Nc2ccc(C)c([N+](=O)[O-])c2)cc1 do in these assays?
TGFb inhibitor: inconclusive; Nrf2 inh: 26µM*; Nrf2 activator: 0%; A549 viability: -8%; HepG2 tox: 20%

Results for COc1ccc(NS(=O)(=O)c2ccc3oc(SCc4ccc(F)cc4)nc3c2)cc1 ?
TGFb inhibitor: inconclusive; Nrf2 inh: 18µM*; Nrf2 activator: 4%; A549 viability: -5%; HepG2 tox: -10%

What do the screens show for `CCC1=NN(C(=O)c2ccc(Cl)cc2)C(O)(c2ccc(C)cc2)C1` (configuration not stated)?
TGFb inhibitor: 11µM*; Nrf2 inh: -12%; Nrf2 activator: 0%[9.22 µM]; A549 viability: -18%; HepG2 tox: 13µM*

How did O=C(N/N=C/C(Cl)=C/c1ccccc1)c1ccccn1 do in these assays?
TGFb inhibitor: 4%; Nrf2 inh: inconclusive; Nrf2 activator: 17%; A549 viability: -6%; HepG2 tox: 1%

How did O=C(Nc1ccccc1)C1=C[C@H](c2ccc(C(F)(F)F)cc2)C[C@H](OCc2ccc(CO)cc2)O1 do in these assays?
TGFb inhibitor: 13µM*; Nrf2 inh: -24%; Nrf2 activator: 0%; A549 viability: -6%; HepG2 tox: -32%

How did CC(=NNC(=S)Nc1ccccc1)c1ccccn1 do in these assays?
TGFb inhibitor: inconclusive; Nrf2 activator: 4%; HepG2 tox: -38%

Results for CCOC(=O)C1(CCc2ccccc2)CCN(C(=O)c2occc2C)CC1 ?
TGFb inhibitor: -8%; Nrf2 inh: 3%; Nrf2 activator: 2%; A549 viability: -2%; HepG2 tox: -36%

What do the screens show for `Cc1ccc2c(CN3CCN(Cc4ccc5c(c4)OCO5)CC3)cc(=O)oc2c1C`?
TGFb inhibitor: -15%; Nrf2 inh: 3%; Nrf2 activator: 0%; A549 viability: 16%; HepG2 tox: -19%

How did COc1ccc2c(c1)c(=O)oc1cc(OC(C(=O)O)c3ccccc3)ccc12 (configuration not stated) do in these assays?
TGFb inhibitor: inconclusive; Nrf2 inh: 2%; Nrf2 activator: 3%; A549 viability: -1%; HepG2 tox: -6%

What do the screens show for `COc1ccccc1[C@H]1C(c2cccc(Cl)c2)=NN(c2ccccc2)[C@@H]1CO`?
TGFb inhibitor: 13µM*; Nrf2 inh: inconclusive; Nrf2 activator: -3%; A549 viability: inconclusive; HepG2 tox: 13µM*

Results for Cc1nc(-c2c(C(=O)NNC(=O)Nc3c(C)cccc3C)noc2C)cs1 ?
TGFb inhibitor: 1%; Nrf2 inh: 7%; Nrf2 activator: 0%; A549 viability: 4%; HepG2 tox: 8%

What do the screens show for `N#Cc1ccc(NC(=O)C2Cc3ccccc3CN2S(=O)(=O)c2ccc(F)cc2)cc1` (configuration not stated)?
Nrf2 inh: 23µM*; Nrf2 activator: 6%; A549 viability: inconclusive; HepG2 tox: -32%

What do the screens show for `O=C(O)CCCCNCc1ccccc1`?
TGFb inhibitor: 4%; Nrf2 inh: 8%; Nrf2 activator: -1%; A549 viability: 12%; HepG2 tox: -10%

Results for O=C1C(=C(c2ccccc2)c2ccccc2)Nc2ccccc21 ?
TGFb inhibitor: -27%; Nrf2 inh: inconclusive; Nrf2 activator: 13µM*; A549 viability: inconclusive; HepG2 tox: 3%

Results for CCCNC(=O)C1(C)CCCN(Cc2ccc(C#N)cc2)C1 (configuration not stated) ?
TGFb inhibitor: 2%; Nrf2 activator: 0%[9.22 µM]; HepG2 tox: 5%

How did Cc1cccc(NC(=O)c2ccc(Cl)c(S(=O)(=O)N3CCCCC3)c2)n1 do in these assays?
TGFb inhibitor: -14%; Nrf2 inh: inconclusive; Nrf2 activator: 1%; A549 viability: -7%; HepG2 tox: 0%
